Screening results as filed in PubChem.
Most compounds without a hit are left out; they make up all but 4.9% or so of the library.
SKKanGAS inh = inhibitors of SKKanGAS S. pyogenes growth in kanamycin (SK-promoter or general growth effect); BacTiter-Glo, 6 h; inhibition, % at 7.5 µM; hit rate 1.3% among 300,000; AID 1662;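 active = mean replicate score, as percent of positive control median, at least 50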;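 note: strain carries kanamycin resistance gene driven by streptokinase promoter and grows in 40 µg/ml kanamycin; loss of luminescence reflects streptokinase promoter inhibition or plain growth inhibition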
NALP3 yeast inh = NALP3 inhibition in yeast | Yeast reconstituted NLRP3/ASC/caspase-1, beta-gal luminescence, 24 h | inhibition, % at 10 µM | hit rate 0.39% among 330,000 | AID 2825;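 active = inhibition of 50% or more; inactive = inhibition below 50%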
TIM10 inh = growth inhibitors of TIM10 yeast strain; S. cerevisiae TIM10 strain growth, BacTiter-Glo luminescence, 24 h; inhibition, % at 10 µM; hit rate 1.4% among 330,000; AID 463195;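 active = inhibition of 40% or more at the single tested concentration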;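 note: wild-type TIM10 isogenic control strain grown at permissive 25 °C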
tim23-1 inh = inhibits growth of tim23-1 mutant yeast; inhibition, % at 20 µM; S. cerevisiae tim23-1 growth, BacTiter-Glo luminescence, 24 h; hit rate 1.3% among 330,000;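 active = growth inhibition of the mutant yeast at or above 50%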;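 note: temperature-sensitive mutant grown at 25 °C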
tim10-1 inh = inhibits growth of tim10-1 mutant yeast; inhibition, % at 20 µM; S. cerevisiae tim10-1 ts strain growth, BacTiter-Glo, 24 h; hit rate 2.2% among 330,000; AID 463190;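 active = inhibition of at least 40%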;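 note: mutant grown at 25 °C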
NALP1 inh = blocks the NALP1 inflammasome reconstituted in yeast | S. cerevisiae NALP1/ASC/caspase-1 growth, X-gal OD620, 72 h | inhibition, % at 10 µM | hit rate 0.61% among 280,000 | AID 2071; in the data active = inhibition mostly above about 24%, no sharp cut-off; inactive = mostly below about 32%
Numbers stand for hits.

`CN(C)c1ccc2nc3c(=O)[nH]c(=O)nc-3n(CC(O)C(O)C(O)CO)c2c1` (stereo unspecified) gave SKKanGAS inh inactive, NALP3 yeast inh inactive, TIM10 inh inactive, tim23-1 inh inactive, tim10-1 inh inactive and NALP1 inh inactive.
COc1ccccc1C(=O)NNC(=O)C(=O)Nc1ccc(C)c(Cl)c1 was read as SKKanGAS inh 98, NALP3 yeast inh inactive, TIM10 inh inactive, tim23-1 inh inactive, tim10-1 inh inactive and NALP1 inh inactive.
Screening CCOc1ccccc1NC(=S)NCCc1ccc(F)cc1 returned SKKanGAS inh inactive, NALP3 yeast inh inactive, TIM10 inh inactive, tim23-1 inh inactive, tim10-1 inh inactive and NALP1 inh inactive.
`COc1cccc(S(=O)(=O)NCc2ccc(C(=O)N3CCN(C)CC3)cc2)c1` gave SKKanGAS inh inactive, NALP3 yeast inh inactive, TIM10 inh inactive, tim23-1 inh inactive, tim10-1 inh inactive and NALP1 inh inactive.
`CCOc1cccc2sc(NC(=O)c3ccc(Br)s3)nc12` gave SKKanGAS inh inactive, NALP3 yeast inh inactive, TIM10 inh inactive, tim23-1 inh inactive, tim10-1 inh inactive and NALP1 inh inactive.
For COc1ccc(C2c3ccsc3CCN2C(C)=O)cc1 (stereo unspecified) the results were SKKanGAS inh inactive, NALP3 yeast inh inactive, TIM10 inh inactive, tim23-1 inh inactive, tim10-1 inh inactive and NALP1 inh inactive.
NS(=O)(=O)c1ccc(N/N=C2/CCCCC2C2CCCCC2)c([N+](=O)[O-])c1 (stereo unspecified) was read as SKKanGAS inh 77, NALP3 yeast inh inactive, TIM10 inh inactive, tim23-1 inh inactive, tim10-1 inh inactive and NALP1 inh inactive.
For CC1=CC(C)(C(Cl)Cl)C(C)=CC1=O (stereo unspecified) the results were SKKanGAS inh inactive, NALP3 yeast inh inactive, TIM10 inh inactive, tim23-1 inh inactive, tim10-1 inh inactive and NALP1 inh inactive.
`Oc1nc(Nc2ccc(F)cc2)sc1/C=C1\C=Nc2ccccc21` gave SKKanGAS inh 55, NALP3 yeast inh inactive, TIM10 inh inactive, tim23-1 inh inactive, tim10-1 inh inactive and NALP1 inh inactive.
O=C(Cn1cnc2c(nnn2Cc2ccccc2F)c1=O)OCc1ccccc1 was read as SKKanGAS inh inactive, NALP3 yeast inh inactive, TIM10 inh inactive, tim23-1 inh inactive, tim10-1 inh inactive and NALP1 inh 25.7.
Screening COc1cc(C(=O)N(CCN(C)C)CC2CCCN(Cc3ccccc3F)C2)ccc1C (stereo unspecified) returned SKKanGAS inh inactive, NALP3 yeast inh inactive, TIM10 inh inactive, tim23-1 inh inactive, tim10-1 inh inactive and NALP1 inh inactive.
Screening Cc1cc(N/N=C/c2ccncc2)nc2ccccc12 returned SKKanGAS inh inactive and NALP1 inh inactive.
Screening COCC(C)NC(=O)CCS(=O)(=O)c1nc(-c2ccc(OC)cc2)cc(C(F)(F)F)n1 (stereo unspecified) returned SKKanGAS inh inactive, NALP3 yeast inh inactive, TIM10 inh inactive, tim23-1 inh inactive, tim10-1 inh inactive and NALP1 inh inactive.
`CCC1S/C(=C(\C#N)C(=O)NCc2ccco2)N(c2ccc(Br)cc2)C1=O` (stereo unspecified) gave SKKanGAS inh inactive, NALP3 yeast inh inactive, TIM10 inh inactive, tim23-1 inh inactive, tim10-1 inh inactive and NALP1 inh 22.
O=C(C1CCCO1)N1CCN(C(=S)Nc2ccc(F)cc2)CC1 (stereo unspecified) was read as SKKanGAS inh inactive, NALP3 yeast inh inactive, TIM10 inh inactive, tim23-1 inh inactive, tim10-1 inh inactive and NALP1 inh inactive.
Screening Cc1ccc(C(=O)Nc2nc(-c3ccccn3)cs2)o1 returned SKKanGAS inh 77, NALP3 yeast inh inactive, TIM10 inh inactive, tim23-1 inh inactive, tim10-1 inh inactive and NALP1 inh inactive.
S=c1[nH]nc(-c2ccccc2)n1/N=C/C=C/c1ccco1 was read as SKKanGAS inh inactive, NALP3 yeast inh inactive, TIM10 inh inactive, tim23-1 inh inactive, tim10-1 inh inactive and NALP1 inh inactive.
O=C(N/N=C(\CC(=O)c1cccs1)C(F)(F)F)c1ccncc1 was read as SKKanGAS inh inactive, NALP3 yeast inh inactive, TIM10 inh inactive, tim23-1 inh inactive, tim10-1 inh inactive and NALP1 inh inactive.
O=C(Nc1ccc(F)cc1)N1CCN(C(=O)C2CCCO2)CC1 (stereo unspecified) was read as SKKanGAS inh inactive, NALP3 yeast inh inactive, TIM10 inh inactive, tim23-1 inh inactive, tim10-1 inh inactive and NALP1 inh 34.
For O=C(N/N=C/c1c[nH]c2ccccc12)C1CC1(c1ccccc1)c1ccccc1 (stereo unspecified) the results were SKKanGAS inh 60.4, NALP3 yeast inh inactive, TIM10 inh inactive, tim23-1 inh inactive, tim10-1 inh inactive and NALP1 inh inactive.
For COC(=O)CCC(=O)NC(=S)Nc1cc(Cl)ccc1Cl the results were SKKanGAS inh inactive, NALP3 yeast inh inactive, TIM10 inh inactive, tim23-1 inh inactive, tim10-1 inh inactive and NALP1 inh 41.6.
For CC(C)OC(=O)Nc1ccc2c(c1)N(C(=O)N1CCN(C)CC1)c1ccccc1CC2 the results were SKKanGAS inh inactive, NALP3 yeast inh inactive, TIM10 inh inactive, tim23-1 inh inactive, tim10-1 inh inactive and NALP1 inh inactive.
`CN1CCN(NC(=O)Nc2cc(Cl)cc(Cl)c2)CC1` gave SKKanGAS inh 88, NALP3 yeast inh inactive, TIM10 inh inactive, tim23-1 inh inactive, tim10-1 inh inactive and NALP1 inh inactive.
Screening CCOc1ccc(Cl)cc1S(=O)(=O)n1cnc2cc(C)c(C)cc21 returned SKKanGAS inh 52, NALP3 yeast inh inactive, TIM10 inh inactive, tim23-1 inh inactive, tim10-1 inh inactive and NALP1 inh 41.
For COCCN1Cc2cccc(C(=O)Nc3cc(OC)ccc3OC)c2C1=O the results were SKKanGAS inh inactive, NALP3 yeast inh inactive, TIM10 inh inactive, tim23-1 inh inactive, tim10-1 inh inactive and NALP1 inh 28.
`C/C(=C/CCC(C)C1CCC2(C)C3CCC4C(C)(C)C(=O)CCC4(C)C3=CCC12C)C(=O)O` (stereo unspecified) gave SKKanGAS inh 105 and NALP1 inh inactive.
For COc1ccc(SC[C@H](CC(C)C)N2CCN(CCc3ccccc3)CCC2=O)cc1 the results were SKKanGAS inh inactive, NALP3 yeast inh inactive, TIM10 inh inactive, tim23-1 inh inactive, tim10-1 inh inactive and NALP1 inh inactive.
Screening Cc1cc(Cl)c(S(=O)(=O)Nc2ccon2)cc1OCC(=O)NC1CCCCC1 returned SKKanGAS inh inactive, NALP3 yeast inh inactive, TIM10 inh inactive, tim23-1 inh inactive, tim10-1 inh inactive and NALP1 inh inactive.
O=C(Cc1ccccc1Cl)Nc1cccc(S(=O)(=O)N2CCCCCC2)c1 was read as NALP3 yeast inh inactive, TIM10 inh inactive, tim23-1 inh inactive and tim10-1 inh inactive.
